From PubChem BioAssay (NCI) come the findings set out here.

Values joined by “and” are separate entries in the source; they are usually repeats but may differ in a detail not shown here. Equal values may be shown once. This is part of a sample that, as a whole, favours compounds with a hit. Of some 83,000 tested, about 20% had one in any assay.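 Treatment: one concentration, 48 hours, 96-well format. Scoring: percent growth, with anything below 10 considered active.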 Active and inactive are the calls of the source.

The assay concerns MDA-MB-468 breast. Put plainly: NCI-60 one-dose screen, 48 h (100 = growth as untreated, 0 = no growth, -100 = all killed). The settings on record: 10 µM unless noted.
`C/C=C/CC(C)C(O)[C@H](NC(=O)[C@@H]1CCCN1C(=O)C(C)(C)NC(=O)CCCCCCC)C(=O)N[C@@](C)(CC)C(=O)N[C@@H](CCC(N)=O)C(=O)N[C@H](CCC(N)=O)C(=O)NC(C)(C)C(=O)NC(C)(C)C(=O)N[C@@H](CCC(N)=O)C(=O)N[C@H](CC(C)C)C(=O)N[C@H](CO)CC(C)C` (stereo partly specified): the growth is 106% (inactive) and -55.5% (active).

Turning to `CC(=O)Nc1ccc(Cc2ccc(NC(C)=O)cc2)cc1`, the growth was 95.6% (inactive).

As to `CCOc1c(Cl)cc(CNC(C)C(O)c2ccccc2)cc1OC` (stereo unspecified), the growth is 32.5% (inactive).

As for `Cc1cccc(N=C2c3cc([N+](=O)[O-])ccc3-c3c2cc([N+](=O)[O-])cc3[N+](=O)[O-])c1`, the growth was -24.4% (active).

Take `n1nc(-c2nonc2-c2nn[nH]n2)n[nH]1`: the growth is 101% (inactive).

As for `CCOP(=O)(OCC)C(=O)N(CC)CC`, the growth is 90.3% (inactive).

Take `COc1ccn(C)c(=O)c1C#N`: the growth was 102% (inactive).

As for `O=C(C(=O)N1CCCC1)c1cn(CCCCCn2cc(C(=O)C(=O)N3CCCC3)c3ccccc32)c2ccccc12`, the growth was 91% (inactive).

`CCOC(=O)N[C@H]1CCc2c(Br)c(OC)c(OC)c(OC)c2-c2ccc(SC)c(=O)cc21`: the growth was -14.7% (active).

As for `CNC(=O)Oc1cccc(N(C)C)c1`, the growth is 92.7% (inactive).

Take `CC(=O)O[C@H](C[C@H](C(C)C)N(C)C(=O)[C@@H](NC(=O)[C@H]1CCCCN1C)C(C)C)c1cccc(C(=O)N[C@@H](Cc2ccccc2)C[C@H](C)C(=O)O)n1`: the growth is 20.9% (inactive).

`COC(=O)[C@@H](C)C[C@H](Cc1ccc(F)cc1)NC(=O)c1csc([C@@H](C[C@H](C(C)C)N(C)C(=O)[C@@H](NC(=O)[C@H]2CCCCN2C)C(C)C)OC(C)=O)n1`: the growth is 21% (inactive).

Turning to `CC(C)c1cccc(C(C)C)c1O`, the growth is 101% (inactive) and 94.3% (inactive).

In the case of `C=C1[C@@H](C)C2[C@H](Cc3ccccc3)NC(=O)[C@]23[C@H](OC(C)=O)/C=C/[C@@](C)(O)C(=O)[C@@H](C)C/C=C/[C@H]3[C@@H]1O` (stereo partly specified), the growth is 45.2% (inactive).

As for `COCC1OC2OC3C(COC)OC(OC4C(COC)OC(OC5C(COC)OC(OC6C(COC)OC(OC7C(COC)OC(OC8C(COC)OC(OC1C(O)C2O)C(O)C8O)C(O)C7O)C(O)C6O)C(O)C5O)C(O)C4O)C(O)C3O` (stereo unspecified) (tested in a mixture with another compound), the growth was 105% (inactive).

As for `O=[N+]([O-])c1ccc(OCc2ccc(S(=O)(=O)F)c(Cl)c2)c(Cl)c1`, the growth is 121% (inactive).

For the compound `C[N+]1(C)CCCC1c1cccnc1` (stereo unspecified), the growth was 101% (inactive).

As for `C[C@]12CCC3[C@@H](C[C@@H]4SC(Nc5ccccc5)=N[C@@]45CC(=O)CC[C@]35C)[C@@H]1CCC2=O` (stereo partly specified), the growth is -26.8% (active).

`COc1ccc(Nc2ccnc3cc(Cl)ccc23)cc1CN(CCCl)CCCl`: the growth was -58.6% (active).

With `CC[C@]12C=CCN3CC[C@]4(C(=C(C(=O)OC)C1)Nc1cc(OC)c(OC(C)=O)cc14)[C@@H]32`, the growth is 50.3% (inactive).

Turning to `COc1ccc(CN2CCN(Cc3ccccc3)CC2)c(O)c1`, the growth was 75.5% (inactive).

Take `CC[C@H](CC[C@@H](C)[C@H]1CC[C@H]2[C@@H]3CC[C@H]4C[C@]5(CC[C@]4(C)[C@H]3CC[C@]12C)OO[C@](C)(C(F)(F)F)O5)C(C)C`: the growth is 95.2% (inactive).

`c1cc2c(c3c1CCNC3)OCO2`: the growth was 87.4% (inactive).

Regarding `CC1=C(CN(O)C(N)=O)C2=C(C)C3(CC3)[C@@](C)(O)C(=O)C2=C1`, the growth was -69.1% (active).

On to `CC(C)=CCC[C@H](C(=O)O)[C@@H]1CC[C@]2(C)C3=C(CC[C@@]12C)[C@@]1(C)CC[C@H](O)C(C)(C)[C@@H]1CC3`, for which the growth was 107% (inactive).

As to `CCCCS(=O)(=O)Cl`, the growth was 104% (inactive).

As for `CCOC(=O)N1CC1`, the growth is 92.5% (inactive).

Turning to `COc1ccc(/C=C\c2cc(OC)c(OC)c(OC)c2)cc1N/C=C\C(=O)c1c[nH]c2ccccc12`, the growth was 11.3% (inactive).

As for `Clc1cccc(N2COOC3(OOC2)C2CC4CC(C2)CC3C4)c1`, the growth was 77.7% (inactive).

For `CCC1CN1P(=O)(OCCOC)N1CC1CC` (stereo unspecified), the growth was 110% (inactive).

Take `C/C(=C\c1ccn(-c2ccc(N)cc2)n1)[C@@H]1C[C@@H]2O[C@]2(C)CCC[C@H](C)[C@H](O)[C@@H](C)C(=O)C(C)(C)[C@@H](O)CC(=O)O1`: the growth was 13.9% (inactive).
